# Data taken from publication PMC7862700, “An all-to-all approach to the identification of sequence-specific readers for epigenetic DNA modifications on cytosine”.
# Legend:
# Experiment in all cases: DAPPL (digital affinity profiling via proximity ligation, sequencing); 10 mM Tris-HCl pH 7.5, 50 mM NaCl, 1 mM DTT, 4% glycerol, room temperature, 30 min; GST-TFs on glutathione beads, 16-mer random dsDNA library, 0.1% formaldehyde crosslink after washing; high values mean tight binding
# [1] = target: T1, FLI1 (Homo sapiens, UniProt Q01543 1-452); conditions: protein: recombinant; tags: N-terminal GST; dsDNA, one strand shown
# T1 sequence: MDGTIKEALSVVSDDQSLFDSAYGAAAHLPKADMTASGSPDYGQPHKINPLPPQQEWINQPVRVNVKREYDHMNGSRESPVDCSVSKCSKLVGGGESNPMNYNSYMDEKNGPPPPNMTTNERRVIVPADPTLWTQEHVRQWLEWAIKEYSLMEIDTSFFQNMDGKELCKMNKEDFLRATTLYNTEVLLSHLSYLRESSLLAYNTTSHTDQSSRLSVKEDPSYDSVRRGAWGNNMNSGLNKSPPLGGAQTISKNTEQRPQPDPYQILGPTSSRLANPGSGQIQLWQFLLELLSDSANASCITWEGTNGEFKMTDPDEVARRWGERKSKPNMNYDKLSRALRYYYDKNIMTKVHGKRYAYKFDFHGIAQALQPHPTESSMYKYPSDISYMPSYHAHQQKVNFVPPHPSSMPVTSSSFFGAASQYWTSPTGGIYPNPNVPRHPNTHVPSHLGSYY
# How it was run: (§1)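 Pools of DNA-barcoded human transcription factors, expressed in yeast as GST fusions on glutathione beads and combined with a tag-only sample, were incubated with 200 nmole of a 16-mer random double-stranded DNA library. Incubation took 30 min at room temperature in Tris/NaCl/DTT/glycerol buffer and was followed by washing, 0.1% formaldehyde crosslinking, proximity ligation (BsaI/T4 ligase, 1 h, 37 °C), PCR amplification and sequencing on an Illumina NextSeq500. Binding signal is the ratio of a hexamer's read frequency for a factor to its frequency for the tag-only sample.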
# [2] = target: T2, ELK1 (Homo sapiens, UniProt P19419 1-428); conditions: protein: recombinant; tags: N-terminal GST; dsDNA, one strand shown
# T2 sequence: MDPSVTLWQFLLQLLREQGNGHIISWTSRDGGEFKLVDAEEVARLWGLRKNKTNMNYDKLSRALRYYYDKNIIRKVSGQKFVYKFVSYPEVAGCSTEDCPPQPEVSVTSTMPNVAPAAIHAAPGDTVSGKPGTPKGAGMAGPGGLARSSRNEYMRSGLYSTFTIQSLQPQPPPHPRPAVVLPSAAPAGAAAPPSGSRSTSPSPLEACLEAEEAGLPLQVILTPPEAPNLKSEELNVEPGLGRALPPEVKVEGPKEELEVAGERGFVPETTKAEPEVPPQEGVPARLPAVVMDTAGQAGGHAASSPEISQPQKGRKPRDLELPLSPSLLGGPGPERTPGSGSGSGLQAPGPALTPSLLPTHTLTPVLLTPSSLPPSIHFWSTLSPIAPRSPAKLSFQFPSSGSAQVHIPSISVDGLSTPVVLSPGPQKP
# How it was run: as §1
# [3] = target: T3, GABPA (Homo sapiens, UniProt Q06546 1-454); conditions: protein: recombinant; tags: N-terminal GST; dsDNA, one strand shown
# T3 sequence: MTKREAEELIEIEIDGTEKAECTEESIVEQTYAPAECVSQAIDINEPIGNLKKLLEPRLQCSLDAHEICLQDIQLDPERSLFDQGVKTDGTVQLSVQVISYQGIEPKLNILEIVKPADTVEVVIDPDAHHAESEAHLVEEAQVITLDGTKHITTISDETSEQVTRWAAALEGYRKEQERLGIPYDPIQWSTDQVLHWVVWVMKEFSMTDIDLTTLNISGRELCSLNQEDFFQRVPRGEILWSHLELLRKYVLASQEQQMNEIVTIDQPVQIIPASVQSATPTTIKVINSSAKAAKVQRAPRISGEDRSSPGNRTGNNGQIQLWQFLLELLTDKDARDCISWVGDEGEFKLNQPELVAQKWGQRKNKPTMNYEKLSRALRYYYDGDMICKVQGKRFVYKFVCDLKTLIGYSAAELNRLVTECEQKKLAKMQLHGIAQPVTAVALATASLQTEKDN
# How it was run: as §1
# [4] = target: T4, ERG (Homo sapiens, UniProt P11308 1-479); conditions: protein: recombinant; tags: N-terminal GST; dsDNA, one strand shown
# T4 sequence: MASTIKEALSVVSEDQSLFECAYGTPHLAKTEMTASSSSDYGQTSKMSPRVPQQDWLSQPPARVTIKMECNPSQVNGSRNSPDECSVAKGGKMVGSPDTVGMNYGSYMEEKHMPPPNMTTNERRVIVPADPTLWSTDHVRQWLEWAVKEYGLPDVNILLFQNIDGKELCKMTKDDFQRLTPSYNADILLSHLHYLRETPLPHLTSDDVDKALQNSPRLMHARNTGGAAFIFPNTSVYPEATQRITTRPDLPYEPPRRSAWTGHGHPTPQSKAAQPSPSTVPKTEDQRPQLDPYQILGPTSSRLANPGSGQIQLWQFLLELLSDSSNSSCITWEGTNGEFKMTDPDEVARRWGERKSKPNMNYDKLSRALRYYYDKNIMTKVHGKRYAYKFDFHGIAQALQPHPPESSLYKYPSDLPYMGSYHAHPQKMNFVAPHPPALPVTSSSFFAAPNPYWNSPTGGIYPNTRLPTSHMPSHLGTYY
# How it was run: as §1
# [5] = target: ELF1 (Homo sapiens, UniProt P32519 1-619); conditions: protein: recombinant; tags: N-terminal GST; dsDNA, one strand shown
# ELF1, sequence (P32519 whole entry): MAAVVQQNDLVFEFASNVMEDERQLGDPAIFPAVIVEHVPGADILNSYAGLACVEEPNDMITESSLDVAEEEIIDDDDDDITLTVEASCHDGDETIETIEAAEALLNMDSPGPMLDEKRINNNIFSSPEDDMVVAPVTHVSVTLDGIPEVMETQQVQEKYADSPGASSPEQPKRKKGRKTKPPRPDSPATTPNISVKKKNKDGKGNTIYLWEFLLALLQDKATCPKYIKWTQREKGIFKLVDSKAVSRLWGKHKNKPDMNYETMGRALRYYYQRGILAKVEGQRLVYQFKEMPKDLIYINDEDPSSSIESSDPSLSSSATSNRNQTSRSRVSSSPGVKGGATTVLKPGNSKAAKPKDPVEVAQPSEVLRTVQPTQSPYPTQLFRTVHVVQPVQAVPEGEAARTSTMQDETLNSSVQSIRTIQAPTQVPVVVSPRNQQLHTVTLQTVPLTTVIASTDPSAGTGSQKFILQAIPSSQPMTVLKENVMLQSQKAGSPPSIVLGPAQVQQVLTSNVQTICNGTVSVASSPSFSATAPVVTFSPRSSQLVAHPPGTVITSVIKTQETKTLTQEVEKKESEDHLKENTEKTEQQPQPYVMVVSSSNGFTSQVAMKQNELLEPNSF
# How it was run: as §1
# [6] = target: T5, EHF (Homo sapiens, UniProt Q9NZC4 1-300); conditions: protein: recombinant; tags: N-terminal GST; dsDNA, one strand shown
# T5 sequence: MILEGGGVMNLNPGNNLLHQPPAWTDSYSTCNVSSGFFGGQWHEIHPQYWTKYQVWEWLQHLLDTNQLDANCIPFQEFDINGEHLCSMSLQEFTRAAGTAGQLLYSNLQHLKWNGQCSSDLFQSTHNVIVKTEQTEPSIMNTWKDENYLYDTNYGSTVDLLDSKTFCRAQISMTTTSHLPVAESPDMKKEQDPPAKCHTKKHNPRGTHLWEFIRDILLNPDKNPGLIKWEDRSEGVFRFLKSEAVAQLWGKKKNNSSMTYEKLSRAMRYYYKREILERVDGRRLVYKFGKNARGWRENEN
# How it was run: as §1
# [7] = target: SPI1 (Homo sapiens, UniProt P17947 1-270); conditions: protein: recombinant; tags: N-terminal GST; dsDNA, one strand shown
# How it was run: as §1
# [8] = target: SPIB (Homo sapiens, UniProt Q01892 1-262); conditions: protein: recombinant; tags: N-terminal GST; dsDNA, one strand shown
# SPIB, sequence (Q01892 whole entry): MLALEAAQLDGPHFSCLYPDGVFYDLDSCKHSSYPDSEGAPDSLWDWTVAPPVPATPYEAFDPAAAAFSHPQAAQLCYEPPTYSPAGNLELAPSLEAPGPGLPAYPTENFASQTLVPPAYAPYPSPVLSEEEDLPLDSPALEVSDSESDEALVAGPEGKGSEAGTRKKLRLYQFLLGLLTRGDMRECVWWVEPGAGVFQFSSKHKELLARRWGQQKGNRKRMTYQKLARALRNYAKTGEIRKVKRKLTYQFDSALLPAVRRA
# How it was run: as §1
# [9] = target: T6, ELK3 (Homo sapiens, UniProt P41970 1-407); conditions: protein: recombinant; tags: N-terminal GST; dsDNA, one strand shown
# T6 sequence: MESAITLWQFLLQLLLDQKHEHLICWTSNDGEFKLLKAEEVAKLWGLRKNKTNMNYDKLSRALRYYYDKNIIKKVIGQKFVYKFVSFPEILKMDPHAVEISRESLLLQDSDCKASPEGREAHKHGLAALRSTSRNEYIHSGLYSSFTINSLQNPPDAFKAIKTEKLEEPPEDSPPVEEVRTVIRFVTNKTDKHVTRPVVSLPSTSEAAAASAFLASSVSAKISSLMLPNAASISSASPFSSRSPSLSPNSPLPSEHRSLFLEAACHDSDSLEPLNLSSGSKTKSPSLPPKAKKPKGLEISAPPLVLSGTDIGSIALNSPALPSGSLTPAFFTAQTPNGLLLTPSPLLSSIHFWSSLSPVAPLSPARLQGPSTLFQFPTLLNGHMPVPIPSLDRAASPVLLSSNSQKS
# How it was run: as §1
# [10] = target: T7, FEV (Homo sapiens, UniProt Q99581 1-238); conditions: protein: recombinant; tags: N-terminal GST; dsDNA, one strand shown
# T7 sequence: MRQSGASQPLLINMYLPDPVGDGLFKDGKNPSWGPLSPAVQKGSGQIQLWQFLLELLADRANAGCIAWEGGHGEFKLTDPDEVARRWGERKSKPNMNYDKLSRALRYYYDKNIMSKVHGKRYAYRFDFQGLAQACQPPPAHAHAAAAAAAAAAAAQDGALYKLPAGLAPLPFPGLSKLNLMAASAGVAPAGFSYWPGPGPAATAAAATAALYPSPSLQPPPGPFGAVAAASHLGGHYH
# How it was run: as §1
# [11] = target: ETV5 (Homo sapiens, UniProt P41161 1-510); conditions: protein: recombinant; tags: N-terminal GST; dsDNA, one strand shown
# ETV5, sequence (P41161 whole entry): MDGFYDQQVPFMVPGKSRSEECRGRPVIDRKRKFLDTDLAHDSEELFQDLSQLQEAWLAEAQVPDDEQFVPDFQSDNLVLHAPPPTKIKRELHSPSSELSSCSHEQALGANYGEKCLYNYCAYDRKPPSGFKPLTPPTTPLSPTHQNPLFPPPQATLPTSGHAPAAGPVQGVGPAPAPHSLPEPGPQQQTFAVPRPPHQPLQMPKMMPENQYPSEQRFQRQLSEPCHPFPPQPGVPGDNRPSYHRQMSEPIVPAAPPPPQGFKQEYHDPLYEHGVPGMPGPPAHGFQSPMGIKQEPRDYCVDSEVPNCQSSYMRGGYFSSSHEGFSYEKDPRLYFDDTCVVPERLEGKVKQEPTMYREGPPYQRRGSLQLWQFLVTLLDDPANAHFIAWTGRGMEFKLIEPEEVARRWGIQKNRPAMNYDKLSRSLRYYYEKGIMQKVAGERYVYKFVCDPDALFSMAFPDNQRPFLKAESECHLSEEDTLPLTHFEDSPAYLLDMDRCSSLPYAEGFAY
# How it was run: as §1
# [12] = target: HSF1 (Homo sapiens, UniProt Q00613 1-529); conditions: protein: recombinant; tags: N-terminal GST; chain copies: 3; dsDNA, one strand shown
# HSF1, sequence (Q00613 whole entry): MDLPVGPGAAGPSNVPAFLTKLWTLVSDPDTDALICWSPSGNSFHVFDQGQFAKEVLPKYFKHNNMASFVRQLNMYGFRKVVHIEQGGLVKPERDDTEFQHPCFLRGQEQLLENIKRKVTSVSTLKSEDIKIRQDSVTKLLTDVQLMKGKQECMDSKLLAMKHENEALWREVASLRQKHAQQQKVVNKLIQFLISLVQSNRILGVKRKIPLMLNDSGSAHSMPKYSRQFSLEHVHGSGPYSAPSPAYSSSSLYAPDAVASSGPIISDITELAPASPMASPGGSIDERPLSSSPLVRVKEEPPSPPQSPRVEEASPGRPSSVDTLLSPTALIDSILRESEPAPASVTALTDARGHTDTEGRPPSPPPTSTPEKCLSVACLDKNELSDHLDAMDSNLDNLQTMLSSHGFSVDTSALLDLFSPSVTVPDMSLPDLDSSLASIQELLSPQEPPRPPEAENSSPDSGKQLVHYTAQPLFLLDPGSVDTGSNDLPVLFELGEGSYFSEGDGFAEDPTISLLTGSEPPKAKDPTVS
# How it was run: as §1
# [13] = target: T8, SPIC (Homo sapiens, UniProt Q8N5J4 1-248); conditions: protein: recombinant; tags: N-terminal GST; dsDNA, one strand shown
# T8 sequence: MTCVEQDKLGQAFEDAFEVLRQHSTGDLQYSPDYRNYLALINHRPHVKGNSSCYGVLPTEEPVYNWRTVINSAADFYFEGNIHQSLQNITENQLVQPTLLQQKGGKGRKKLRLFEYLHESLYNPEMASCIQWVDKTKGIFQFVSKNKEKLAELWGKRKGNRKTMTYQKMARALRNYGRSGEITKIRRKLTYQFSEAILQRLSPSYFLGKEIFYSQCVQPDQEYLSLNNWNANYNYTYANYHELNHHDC
# How it was run: as §1
# [14] = target: ELF4 (Homo sapiens, UniProt Q99607 1-663); conditions: protein: recombinant; tags: N-terminal GST; dsDNA, one strand shown
# ELF4, sequence (Q99607 whole entry): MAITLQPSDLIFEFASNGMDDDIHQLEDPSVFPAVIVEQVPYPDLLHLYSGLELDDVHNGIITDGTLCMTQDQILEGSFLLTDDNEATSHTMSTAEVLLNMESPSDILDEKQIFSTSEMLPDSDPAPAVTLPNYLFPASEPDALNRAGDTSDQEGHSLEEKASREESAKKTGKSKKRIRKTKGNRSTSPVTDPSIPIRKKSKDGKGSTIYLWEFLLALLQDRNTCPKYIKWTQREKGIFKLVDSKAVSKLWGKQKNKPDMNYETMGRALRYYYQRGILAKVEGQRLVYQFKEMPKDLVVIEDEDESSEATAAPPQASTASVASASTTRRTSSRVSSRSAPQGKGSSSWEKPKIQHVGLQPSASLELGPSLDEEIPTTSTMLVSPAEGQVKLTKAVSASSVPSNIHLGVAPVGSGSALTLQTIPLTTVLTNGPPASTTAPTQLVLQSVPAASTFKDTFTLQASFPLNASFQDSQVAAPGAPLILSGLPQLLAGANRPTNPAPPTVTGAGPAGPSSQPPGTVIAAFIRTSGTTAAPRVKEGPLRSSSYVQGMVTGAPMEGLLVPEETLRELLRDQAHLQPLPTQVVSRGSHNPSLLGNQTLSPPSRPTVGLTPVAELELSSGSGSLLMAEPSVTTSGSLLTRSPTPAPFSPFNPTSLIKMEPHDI
# How it was run: as §1
# [15] = target: T9, ELK4 (Homo sapiens, UniProt P28324-2 1-405); conditions: protein: recombinant; tags: N-terminal GST; dsDNA, one strand shown
# T9 sequence: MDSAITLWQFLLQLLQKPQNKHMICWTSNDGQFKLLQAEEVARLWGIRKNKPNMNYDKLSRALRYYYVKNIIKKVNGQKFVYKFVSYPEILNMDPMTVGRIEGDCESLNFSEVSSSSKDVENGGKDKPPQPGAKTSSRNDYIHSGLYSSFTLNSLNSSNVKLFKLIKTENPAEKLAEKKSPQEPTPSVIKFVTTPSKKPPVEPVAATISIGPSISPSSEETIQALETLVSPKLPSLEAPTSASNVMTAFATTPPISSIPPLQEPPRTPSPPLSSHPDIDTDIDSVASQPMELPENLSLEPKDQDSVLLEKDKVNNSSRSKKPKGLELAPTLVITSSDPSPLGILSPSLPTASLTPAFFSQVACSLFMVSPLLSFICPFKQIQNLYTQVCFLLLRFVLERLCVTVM
# How it was run: as §1
# [16] = target: T10, ETV2 (Homo sapiens, UniProt O00321 1-342); conditions: protein: recombinant; tags: N-terminal GST; dsDNA, one strand shown
# T10 sequence: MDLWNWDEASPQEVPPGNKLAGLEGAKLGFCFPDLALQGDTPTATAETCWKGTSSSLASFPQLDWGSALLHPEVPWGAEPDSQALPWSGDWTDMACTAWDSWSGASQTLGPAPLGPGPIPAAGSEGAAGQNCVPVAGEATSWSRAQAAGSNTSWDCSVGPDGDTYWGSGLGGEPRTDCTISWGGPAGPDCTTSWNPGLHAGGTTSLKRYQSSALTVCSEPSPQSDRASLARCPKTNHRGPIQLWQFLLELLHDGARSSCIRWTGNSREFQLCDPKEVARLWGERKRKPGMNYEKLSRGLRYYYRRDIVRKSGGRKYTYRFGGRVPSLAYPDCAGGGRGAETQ
# How it was run: as §1
# [17] = target: T11, ELF3 (Homo sapiens, UniProt P78545 1-371); conditions: protein: recombinant; tags: N-terminal GST; dsDNA, one strand shown
# T11 sequence: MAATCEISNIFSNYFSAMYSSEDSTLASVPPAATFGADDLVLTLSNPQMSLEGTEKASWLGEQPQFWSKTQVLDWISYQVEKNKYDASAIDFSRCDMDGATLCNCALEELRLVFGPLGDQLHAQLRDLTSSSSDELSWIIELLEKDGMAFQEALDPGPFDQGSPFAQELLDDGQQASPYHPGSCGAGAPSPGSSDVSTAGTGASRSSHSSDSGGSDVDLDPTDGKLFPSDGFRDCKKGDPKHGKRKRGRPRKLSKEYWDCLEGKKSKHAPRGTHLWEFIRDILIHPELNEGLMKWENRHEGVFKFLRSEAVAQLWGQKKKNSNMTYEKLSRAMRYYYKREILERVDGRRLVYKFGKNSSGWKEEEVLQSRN
# How it was run: as §1
# [18] = target: CRX (Homo sapiens, UniProt O43186 1-299); conditions: protein: recombinant; tags: N-terminal GST; dsDNA, one strand shown
# CRX, sequence (O43186 whole entry): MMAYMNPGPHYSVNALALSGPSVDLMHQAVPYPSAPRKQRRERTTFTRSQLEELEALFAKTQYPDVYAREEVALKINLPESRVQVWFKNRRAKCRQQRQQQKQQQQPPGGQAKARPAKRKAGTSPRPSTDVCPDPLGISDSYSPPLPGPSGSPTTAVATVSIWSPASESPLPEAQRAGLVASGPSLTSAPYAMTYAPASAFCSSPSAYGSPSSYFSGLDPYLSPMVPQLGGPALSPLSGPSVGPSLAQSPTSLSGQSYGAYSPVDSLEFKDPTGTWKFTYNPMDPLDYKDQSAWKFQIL
# How it was run: as §1
# [19] = target: ETV1 (Homo sapiens, UniProt P50549 1-477); conditions: protein: recombinant; tags: N-terminal GST; dsDNA, one strand shown
# ETV1, sequence (P50549 whole entry): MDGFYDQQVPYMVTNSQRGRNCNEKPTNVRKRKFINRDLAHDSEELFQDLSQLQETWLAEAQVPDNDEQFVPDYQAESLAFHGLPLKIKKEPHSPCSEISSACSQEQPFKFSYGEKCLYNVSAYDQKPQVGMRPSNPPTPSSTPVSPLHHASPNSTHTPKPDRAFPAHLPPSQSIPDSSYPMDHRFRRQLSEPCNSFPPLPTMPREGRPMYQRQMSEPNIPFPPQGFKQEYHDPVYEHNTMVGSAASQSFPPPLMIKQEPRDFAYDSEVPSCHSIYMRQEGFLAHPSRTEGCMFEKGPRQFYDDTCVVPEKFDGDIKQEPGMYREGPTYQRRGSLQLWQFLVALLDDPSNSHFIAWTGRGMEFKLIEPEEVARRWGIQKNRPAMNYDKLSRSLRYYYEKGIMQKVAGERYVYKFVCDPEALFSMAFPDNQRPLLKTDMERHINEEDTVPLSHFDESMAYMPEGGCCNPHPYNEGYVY
# How it was run: as §1
sequence,measurement,setting,value
CTTCCT,binding signal,[1],"3.11 fold enrichment (6-mer frequency, TF over GST control)"
same,binding signal,[2],"2.94 fold enrichment (6-mer frequency, TF over GST control)"
same,binding signal,[3],"2.95 fold enrichment (6-mer frequency, TF over GST control)"
same,binding signal,[4],"3.65 fold enrichment (6-mer frequency, TF over GST control)"
same,binding signal,[5],"3.01 fold enrichment (6-mer frequency, TF over GST control)"
same,binding signal,[6],"3.28 fold enrichment (6-mer frequency, TF over GST control)"
same,binding signal,[7],"5.09 fold enrichment (6-mer frequency, TF over GST control)"
same,binding signal,[8],"3.4 fold enrichment (6-mer frequency, TF over GST control)"
same,binding signal,[9],"3.04 fold enrichment (6-mer frequency, TF over GST control)"
same,binding signal,[10],"2.94 fold enrichment (6-mer frequency, TF over GST control)"
same,binding signal,[11],"3.4 fold enrichment (6-mer frequency, TF over GST control)"
same,binding signal,[12],"1.4 fold enrichment (6-mer frequency, TF over GST control)"
same,binding signal,[13],"3.47 fold enrichment (6-mer frequency, TF over GST control)"
same,binding signal,[14],"2.83 fold enrichment (6-mer frequency, TF over GST control)"
same,binding signal,[15],"2.83 fold enrichment (6-mer frequency, TF over GST control)"
same,binding signal,[16],"3.38 fold enrichment (6-mer frequency, TF over GST control)"
same,binding signal,[17],"2.95 fold enrichment (6-mer frequency, TF over GST control)"
same,binding signal,[18],"1.19 fold enrichment (6-mer frequency, TF over GST control)"
same,binding signal,[19],"3.18 fold enrichment (6-mer frequency, TF over GST control)"
